Screening data from PubChem BioAssay.
An excerpt weighted towards active compounds, which were near 7.8% of everything screened.
Marburg entry inh – blocks Marburg virus binding to or entry into cells | 300,000 tested, 1.8% active | Marburg virus pseudotyped entry inhibition, cell reporter | Potency, µM (doses to about 37.8 µM), for inactives: top-dose activity change, negative = inhibition, hits mostly inhibitors; calls by dose curve; tested in HEK293 cells; also: potency is read from the fitted curve at half-maximal effect
Vaccinia Venus – vaccinia inhibition (Venus reporter) | 330,000 tested, 0.46% active | Vaccinia virus Venus reporter expression, fluorescence | Potency, µM (titrated, usually from 36.5 µM), for the others: at the top dose activity change, negative = inhibition, most hits filed as inhibitors; calls by dose curve; tested in A549 cells; also: potency is read from the fitted curve at half-maximal effect; nearly all actives have a fitted effect of over 30% in size
LASV entry inh – Lassa virus entry inhibition | Lassa virus pseudotype entry inhibition, cell reporter | Potency, µM (titrated, usually from 37.9 µM), for the others: at the top dose activity change, negative = inhibition, actives largely listed as inhibitors | 300,000 tested, 1.2% active; calls by dose curve; tested in HEK293 cells; also: potency is read from the fitted curve at half-maximal effect; nearly all actives have a fitted effect of over 50% in size
HCV inhibitor – HCV inhibition | Huh7.5.1 HCVcc-Cre infection, luciferase reporter, 44 h | Potency, µM (titrated, usually from 41.8 µM), without a hit: top-dose activity change, negative = inhibition, usual class: inhibitors | 340,000 tested, 3.4% active; active = well fitted inhibition curve with a large enough effect; inconclusive = small, poorly fitted or top-dose-only effect, or another doubt; inactive = no such curve, though single readings can be large or run the other way; also: potency is read from the fitted curve at half-maximal effect
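Reporter virus HCVcc-Cre (~0.5 moi) infects cells exposed to compound; seeding density 1,000 cells/well with 4 h settling beforehand. Luminescence, 15 sec read, taken 44 h post-infection following a 15 min RT substrate incubation.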
HCMV inh – inhibitors of human cytomegalovirus; 410,000 tested, 4.5% active; activity change, negative = inhibition, % at 57.5 µM; AID 1259415; HFF cells, HCMV-luciferase reporter, 72 h; stronger effect = lower value; in the data active = activity change below about -60%; inconclusive = no clear call, values can overlap the other calls; inactive = above about -39%
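Cell-based, HFFs, 1000 cells/well, 16 h 37C; cpds in DMSO + HCMV-luc, MOI 1 PFU/cell; 72 h 37C; OneGlo luminescence after 5 min RT; norm. to buffer vs Salinomycin 10uM.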
VACV mCherry inh – vaccinia inhibition (mCherry reporter); Vaccinia virus mCherry reporter infection, fluorescence; Potency, µM (highest dose often 36.5 µM), without a hit: at the highest dose activity change, negative = inhibition, actives largely listed as inhibitors; 310,000 tested, 0.63% active; AID 720579; calls by dose curve; tested in A549 cells; also: potency is read from the fitted curve at half-maximal effect; nearly all actives have a fitted effect of over 35% in size
Numbers without * were called inactive; [ ] = remark or other dose. % is scaled to controls: 0 for no effect and ±100 for the full control effect.

COc1ccc(-c2ccc3c(c2)[C@@H]2C[C@H](N(C)C(=O)Nc4ccccc4)[C@H]([C@H](C)O)C(=O)N2CC3)cc1 was read as Vaccinia Venus inconclusive, HCV inhibitor 2µM*, HCMV inh -5 and VACV mCherry inh inconclusive.
`CC(C)NC(=O)c1ccc(-n2c(-c3ccccc3)cc3c2CCCCC3)cc1` gave Vaccinia Venus -4%, LASV entry inh 17%[46.1 µM], HCMV inh inconclusive and VACV mCherry inh inactive.
`N=c1nc(-c2ccccc2)n(-c2ccccc2)s1` gave Vaccinia Venus -14% and VACV mCherry inh 22%.
For COc1cc(NC(=O)c2ccccc2Cl)ccc1NC(=O)c1cccs1 the results were Marburg entry inh inconclusive, Vaccinia Venus -9%, LASV entry inh 8%, HCV inhibitor -24%, HCMV inh -38 and VACV mCherry inh -12%.
For CN(C)CCNC(=O)c1ccccc1 the results were Marburg entry inh inconclusive, LASV entry inh -10%, HCV inhibitor 6% and HCMV inh -25.
`C=CCN1C=C/C(=C\C=C(C#N)C#N)c2ccccc21` gave Marburg entry inh -22%[46.1 µM], Vaccinia Venus inactive, LASV entry inh -14%, HCV inhibitor 10µM*, HCMV inh -20 and VACV mCherry inh inactive.
Screening OC1c2cc(Br)ccc2N=C2CCCN21 (stereo not drawn) returned HCV inhibitor inconclusive and HCMV inh -100*.
For Cc1ccc(OCC(=O)Nc2ccccc2N2CCCC2)c(C)c1 the results were Marburg entry inh inconclusive, Vaccinia Venus -4%, LASV entry inh inconclusive, HCV inhibitor inconclusive, HCMV inh -63* and VACV mCherry inh -3%.
`O=C(c1ccco1)N1CCN(C(=O)C2CCN(S(=O)(=O)c3cnc[nH]3)CC2)CC1` gave Marburg entry inh -9%, Vaccinia Venus -9%, LASV entry inh -14%, HCV inhibitor 32µM*, HCMV inh 49 and VACV mCherry inh -15%.
Screening COc1cc(=O)n2c(c1C(=O)N(C)Cc1cscn1)CCN(C(=O)c1ccc(C)cc1C)CC2 returned Vaccinia Venus -8% and VACV mCherry inh 0%.
Screening CN(C)c1ccc(C=O)cc1Cl returned Vaccinia Venus -9% and VACV mCherry inh -9%.
Screening CC(Oc1cc(-n2cnc3ccc(OC4CCN(C)CC4)cc32)sc1C(N)=O)c1ccccc1Cl (stereo not drawn) returned LASV entry inh 0.2µM*.
`CCOC(=O)c1c(NC(=O)COc2ncnc3ccccc23)sc(C(C)=O)c1C` gave Marburg entry inh -31%, Vaccinia Venus -20%, LASV entry inh -11%, HCV inhibitor 7.1µM*, HCMV inh 14 and VACV mCherry inh inactive.
For CCC(Sc1nc2nccnc2c(=O)n1Cc1ccc(F)cc1)C(=O)NC1CCCCC1 (stereo not drawn) the results were Vaccinia Venus -3%, LASV entry inh -4%[46.1 µM], HCMV inh -3 and VACV mCherry inh -11%.
Screening Oc1ccc(C[C@H]2CNC(=S)N2CC2CCCN2C[C@H](Cc2ccc(O)cc2)N2C[C@H](Cc3ccc(O)cc3)N(CC3CCCCC3)C2=S)cc1 (stereo partly drawn) returned Vaccinia Venus 10µM*, HCV inhibitor inconclusive, HCMV inh -93* and VACV mCherry inh inconclusive.
For COCc1nnc(NC(=O)C2CCN(C(=O)c3ccccc3)CC2)s1 the results were Vaccinia Venus -11% and VACV mCherry inh -19%.
For OCCN=C1CCCc2c1[nH]c1ccc(Br)cc21 the results were Marburg entry inh 1%, Vaccinia Venus -21%, LASV entry inh -8%, HCV inhibitor 5.6µM*, HCMV inh -13 and VACV mCherry inh -17%[1.46 µM].
`CCOC(=O)C1CCCN(C(=O)c2cnn(-c3nccc(-c4cc(C)sc4C)n3)c2C)C1` (stereo not drawn) gave Vaccinia Venus 0% and VACV mCherry inh -11%.
